Records with an inconclusive call do not appear. Activity calls are given as the source filed them. Unless noted, calls follow the shape of the dose curve; as a rule, active = well fitted curve in the direction sought with a large enough effect; inconclusive = small, poorly fitted or top-dose-only effect, or another doubt; inactive = no such curve, though single readings can be large; an effect the other way counts as inactive or inconclusive.

Consider 30 molecules from PubChem BioAssay (NCATS).

Test [1] has as its target Calcium and integrin-binding protein 1 (Homo sapiens) (UniProt Q99828). The experiment in a line: Primary qHTS for Identification of Calcium Integrin Binding Protein 1 (CIB1) Competitor (AID 1508620). Also: top concentration of the series differs between compounds. As to conditions: CIB1-GST / FITC-alphaIIb peptide fluorescence polarization; series mostly up to 114 µM. In a few lines: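 Fluorescence polarization competition: GST-tagged CIB1 (1 uM final) preincubated with compound 15 min at room temperature, then FITC-labelled alphaIIb peptide (100 nM final) added. After 15 min at room temperature, polarization read at Ex 480/Em 540.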
For orientation: Quantitative high-throughput screening tests each substance at several concentrations.

Test [2] in a line: Primary qHTS for small molecule stabilizers of the endoplasmic reticulum resident proteome: Secreted ER Calcium Modulated Protein (SERCaMP) assay (AID 1508630). As to conditions: SH-SY5Y GLuc-SERCaMP (Gaussia luciferase released on ER calcium loss) secretion, thapsigargin, luminescence; series mostly up to 38.4 µM. In a few lines:
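The SH-SY5Y reporter protocol was run at 3 concentrations up to 38.3 uM (primary) or 11 concentrations (follow-up): 16 h compound, 100 nM thapsigargin for 4 h, then extracellular luciferase luminescence.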

A short description of test [3]: A High-Content qHTS Against Drug Library for the Identification of Small Molecules that Inhibit DYT1 Early Onset Primary Dystonia-Associated Cell Pathology (AID 1645839; calls by dose curve; also: potency is read from the fitted curve at half-maximal effect). As to conditions: HEK293 Flp-In EGFP-delE TorsinA, punctate imaging, 48 h; series mostly up to 46.1 µM. Summed up:
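Cells were seeded and left for 24 h, then dosed with compound alongside tetracycline induction of mutant EGFP-TorsinA. They were incubated for 48 h, fixed in 4% paraformaldehyde, permeabilized and imaged for mislocalization (%pathology) and cell count.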

The target of test [4] is Cytochrome P450 2D6 (Homo sapiens) (UniProt P10635). Description: Cytochrome P450 family 2 subfamily D member 6 (CYP2D6) small molecule antagonists: luciferase biochemical (cell-free) qHTS assay (AID 1645840; active = well fitted curve in the direction sought with a large enough effect in the repeat runs; an effect the other way counts as inactive or inconclusive; also: nearly all actives have a fitted effect of over 55% in size; also: potency is read from the fitted curve at half-maximal effect). The conditions noted are these: P450-Glo CYP2D6 enzyme, luciferin luminescence, 1 h; series mostly up to 57.4 µM. In a few lines:
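P450-Glo CYP2D6 system: proluciferin substrate converted by enzyme to luciferin, read by luminescence proportional to activity. Enzyme-substrate mix with compound 10 min at room temperature, then NADPH regeneration 1 h before detection reagent.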

Test [5] in a line: Confirmatory qHTS for small molecule stabilizers of the endoplasmic reticulum resident proteome: Secreted ER Calcium Modulated Protein (SERCaMP) assay (AID 1508628). Also: nearly all actives have a fitted effect of over 40% in size. The conditions noted are these: SERCaMP secreted luciferase ER calcium/proteostasis reporter; series mostly up to 76.3 µM. Summed up:
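Reporter secretion upon ER calcium depletion (100 nM thapsigargin, 4 h, 37C) is measured as medium luminescence with coelenterazine, after 16 h compound pretreatment of SH-SY5Y-GLuc-SERCaMP cells; primary at three concentrations up to 38.3 uM, follow-up at 11 (up to 76.6 uM).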

Test [6] can be described thus: Cell Viability qHTS for small molecule stabilizers of the endoplasmic reticulum resident proteome (AID 1508629).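 Also: potency is read from the fitted curve at half-maximal effect; compound exposure about 46 h in total before the viability read.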 The conditions noted are these: cell viability counter-screen, 100 nM thapsigargin for final 4 h.
Test [7] addresses Cytochrome P450 2C9 (Homo sapiens) (UniProt P11712). Description: Cytochrome P450 family 2 subfamily C member 9 (CYP2C9) small molecule antagonists: luciferase biochemical (cell-free) qHTS assay (AID 1645842; active = well fitted curve in the direction sought with a large enough effect in the repeat runs; an effect the other way counts as inactive or inconclusive; also: nearly all actives have a fitted effect of over 55% in size; also: potency is read from the fitted curve at half-maximal effect). As to conditions: P450-Glo CYP2C9 enzyme assay, luciferin luminescence; series mostly up to 57.4 µM. In a few lines:
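P450-Glo CYP2C9 system: proluciferin substrate with enzyme in mix containing 0.4% BSA, 10 min at room temperature, then NADPH regeneration solution added and incubated 1 h at 37C. Detection reagent stopped reaction; luminescence read after 20 min as RLU.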

In test [8] the target is Cytochrome P450 3A4 (Homo sapiens) (UniProt P08684). The experiment in a line: Cytochrome P450 family 3 subfamily A member 4 (CYP3A4) small molecule antagonists: luciferase qHTS assay (AID 1645841; active = well fitted curve in the direction sought with a large enough effect in the repeat runs; an effect the other way counts as inactive or inconclusive; also: nearly all actives have a fitted effect of over 45% in size; also: potency is read from the fitted curve at half-maximal effect). The conditions noted are these: P450-Glo CYP3A4 enzyme assay, luciferin luminescence; series mostly up to 57.4 µM. In a few lines:
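P450-Glo CYP3A4 enzyme with proluciferin substrate preincubated 10 min with compound at room temperature, then NADPH regeneration 1 h. Luciferin detection reagent added for 20 min; luminescence recorded. Ketoconazole positive control.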

Chain of Cytochrome P450 2C9 (Homo sapiens) (P11712 whole entry, looked up): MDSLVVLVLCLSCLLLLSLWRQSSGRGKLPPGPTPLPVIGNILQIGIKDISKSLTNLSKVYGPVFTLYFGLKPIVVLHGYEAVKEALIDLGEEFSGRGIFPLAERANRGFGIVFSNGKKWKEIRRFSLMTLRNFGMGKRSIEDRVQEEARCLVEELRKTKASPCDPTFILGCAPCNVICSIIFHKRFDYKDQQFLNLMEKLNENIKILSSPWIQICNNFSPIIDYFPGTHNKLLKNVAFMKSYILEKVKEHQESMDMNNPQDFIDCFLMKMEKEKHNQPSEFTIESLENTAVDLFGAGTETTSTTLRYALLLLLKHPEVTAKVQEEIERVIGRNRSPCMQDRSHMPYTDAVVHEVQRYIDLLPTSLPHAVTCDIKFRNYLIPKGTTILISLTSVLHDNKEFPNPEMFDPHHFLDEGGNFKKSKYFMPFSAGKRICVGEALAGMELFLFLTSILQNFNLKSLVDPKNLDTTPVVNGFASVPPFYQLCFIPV
Chain of Cytochrome P450 3A4 (Homo sapiens) (P08684 whole entry, looked up): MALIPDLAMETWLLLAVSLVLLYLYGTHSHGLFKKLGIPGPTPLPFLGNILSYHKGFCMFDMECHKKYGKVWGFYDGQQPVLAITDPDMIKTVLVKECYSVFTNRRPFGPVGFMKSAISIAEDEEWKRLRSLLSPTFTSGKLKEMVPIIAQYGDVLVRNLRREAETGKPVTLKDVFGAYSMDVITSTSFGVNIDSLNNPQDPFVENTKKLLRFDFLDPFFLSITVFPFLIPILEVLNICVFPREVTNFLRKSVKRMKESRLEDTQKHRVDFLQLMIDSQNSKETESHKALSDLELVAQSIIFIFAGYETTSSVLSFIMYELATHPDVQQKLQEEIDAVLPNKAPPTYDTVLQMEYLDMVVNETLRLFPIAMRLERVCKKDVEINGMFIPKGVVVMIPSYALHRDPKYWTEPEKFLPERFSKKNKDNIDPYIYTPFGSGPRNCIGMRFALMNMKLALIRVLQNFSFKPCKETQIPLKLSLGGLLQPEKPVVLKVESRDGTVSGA
Chain of Calcium and integrin-binding protein 1 (Homo sapiens) (Q99828 whole entry, looked up): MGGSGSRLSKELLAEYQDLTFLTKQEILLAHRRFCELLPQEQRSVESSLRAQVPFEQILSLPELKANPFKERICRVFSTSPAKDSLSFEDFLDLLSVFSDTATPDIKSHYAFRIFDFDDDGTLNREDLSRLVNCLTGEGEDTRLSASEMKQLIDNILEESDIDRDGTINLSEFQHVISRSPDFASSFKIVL
Chain of Cytochrome P450 2D6 (Homo sapiens) (P10635 whole entry, looked up): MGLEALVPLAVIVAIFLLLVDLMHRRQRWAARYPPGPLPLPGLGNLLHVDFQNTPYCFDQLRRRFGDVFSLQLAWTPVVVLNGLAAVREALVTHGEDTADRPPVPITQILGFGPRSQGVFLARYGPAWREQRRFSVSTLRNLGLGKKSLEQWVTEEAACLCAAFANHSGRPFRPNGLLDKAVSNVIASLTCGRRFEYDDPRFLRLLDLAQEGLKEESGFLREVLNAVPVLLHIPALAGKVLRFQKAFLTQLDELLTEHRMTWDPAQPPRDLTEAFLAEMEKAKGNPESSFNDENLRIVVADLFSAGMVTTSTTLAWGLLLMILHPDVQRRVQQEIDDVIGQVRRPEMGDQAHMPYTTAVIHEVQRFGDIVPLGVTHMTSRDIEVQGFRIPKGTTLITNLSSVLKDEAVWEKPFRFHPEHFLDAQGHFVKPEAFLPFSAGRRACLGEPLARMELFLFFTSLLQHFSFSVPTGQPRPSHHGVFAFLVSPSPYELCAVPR

As for `CCNC(=O)NCCCOc1cccc(CN2CCCCC2)c1`, the Potency entry in test [1], in test [2] and in test [3] was “inactive” throughout.

Consider `O=C1NCCN1CCN1CCC(c2cn(-c3ccc(F)cc3)c3ccc(Cl)cc23)CC1`, for which the Potency entry in test [1] and in test [2] was “inactive” in each case. For the same molecule, the Potency is 11.2 µM (active) in test [3] and 1.55 µM (active) in test [4].

Turning to `CCOC(=O)C(=O)CCc1ccccc1`, the Potency entry in test [1], in test [2] and in test [3] was “inactive” each time.

For `O=C1NC(=O)/C(=C/c2ccc3c(c2)OC(F)(F)O3)S1`, the Potency entry in test [1] and in test [2] was “inactive” in each case.

As to `CCCC(=O)O[C@]1(C(=O)CCl)[C@@H](C)C[C@H]2[C@@H]3CCC4=CC(=O)C=C[C@]4(C)[C@@]3(F)C(=O)C[C@@]21C`, the Potency entry in test [1], in test [2] and in test [3] was “inactive” throughout.

For the molecule `CN1CCCN(C(c2ccccc2)c2ccc(Cl)cc2)CC1` (configuration not stated), the Potency result in test [1], in test [5] and in test [7] was “inactive” in each case. The Potency in test [6] was 25.1 µM (active); in test [4] it was 0.0776 µM (active).

On to `OC(CCCN1CCCCC1)(c1ccccc1)c1ccccc1`, for which the Potency result in test [1], in test [2] and in test [3] was “inactive” each time. Moreover, the Potency in test [4] is 0.138 µM (active).

Regarding `CC1c2ccccc2CN1NC(=O)c1ccc(Cl)c(S(N)(=O)=O)c1` (configuration not stated), the Potency result in test [1], in test [2], in test [3], in test [4], in test [8] and in test [7] was “inactive” each time.

On to `CCCC(=O)O[C@]1(C(=O)COC(=O)CC)CC[C@H]2[C@@H]3CCC4=CC(=O)CC[C@]4(C)[C@H]3[C@@H](O)C[C@@]21C`, for which the Potency entry in test [1], in test [2], in test [3], in test [4], in test [8] and in test [7] was “inactive” each time.

Regarding `NC(=O)NC1N=C([O][Al])NC1=O` (configuration not stated), the Potency entry in test [1], in test [2], in test [3] and in test [7] was “inactive” each time. Besides, the figures for the Potency in test [4] and in test [8] were 13.8 µM (active) and 5.49 µM (active), respectively.

As to `C[C@H]1NCc2cc(-c3ccc4c(=O)c(C(=O)O)cn(C5CC5)c4c3OC(F)F)ccc21`, the Potency entry in test [1], in test [2], in test [3], in test [4] and in test [7] was “inactive” each time.

`CCCCN(CCCC)C(C(N)=O)c1ccc(OC)cc1` (configuration not stated): the Potency entry in test [1], in test [2], in test [3] and in test [7] was “inactive” throughout. Also, the Potency in test [4] is 0.776 µM (active).

`OC1(c2ccccc2)CCNCC1`: the Potency result in test [1], in test [2], in test [3] and in test [7] was “inactive” each time. Besides, the Potency in test [4] is 27.5 µM (active).

Turning to `CO[C@@]1(NC(=O)CSC[C@@H](N)C(=O)O)C(=O)N2C(C(=O)O)=C(CSc3nnnn3C)CS[C@@H]21`, the Potency entry in test [1], in test [2], in test [3], in test [4], in test [8] and in test [7] was “inactive” in each case.

Regarding `CC(=O)N(CC(=O)N(C)C)c1ccccc1`, the Potency entry in test [1], in test [2], in test [3], in test [4], in test [8] and in test [7] was “inactive” each time.

Take `CCOC(=O)CN1CCCC1=O`: the Potency result in test [1], in test [2], in test [3], in test [4], in test [8] and in test [7] was “inactive” throughout.

For the molecule `CC(=O)N(CC(O)CO)c1c(I)c(C(=O)NCCO)c(I)c(C(=O)NCC(O)CO)c1I` (configuration not stated), the Potency entry in test [1], in test [2], in test [3], in test [4], in test [8] and in test [7] was “inactive” each time.

As to `O=C(c1ccco1)N1CCNCC1`, the Potency result in test [1], in test [2], in test [3], in test [4] and in test [7] was “inactive” in each case.

For the molecule `CN(C)C(=O)CNC(=O)Cc1ccccc1`, the Potency entry in test [1], in test [2], in test [3], in test [4], in test [8] and in test [7] was “inactive” throughout.

For `O=C(OCC(COC(=O)c1cccnc1)(COC(=O)c1cccnc1)COC(=O)c1cccnc1)c1cccnc1`, the Potency entry in test [1], in test [2], in test [3] and in test [4] was “inactive” each time.

On to `CN1[C@@H]2CC[C@H]1CC(NC(=O)n1c(=O)[nH]c3ccccc31)C2` (some centres not stated), for which the Potency entry in test [1], in test [2], in test [3] and in test [7] was “inactive” in each case. Besides, in test [4], the Potency was 1.55 µM (active).

With `CCCCN(CCN(CCCC)C(=O)N1CCOCC1)C(=O)N1CCOCC1`, the Potency entry in test [1], in test [2], in test [3], in test [4] and in test [7] was “inactive” throughout.

Turning to `Cc1onc(-c2c(Cl)cccc2Cl)c1C(=O)Cl`, the Potency result in test [1], in test [2], in test [3] and in test [4] was “inactive” each time.

As for `O=C(O)CCC(=O)OC[C@@H](NC(=O)C(Cl)Cl)[C@H](O)c1ccc([N+](=O)[O-])cc1`, the Potency result in test [1], in test [2], in test [3] and in test [4] was “inactive” each time.

As for `CNC[C@H](O)[C@@H](O)[C@H](O)[C@H](O)CO`, the Potency entry in test [1], in test [2], in test [3], in test [4] and in test [7] was “inactive” each time.

With `O=C(NN1CCCC1)NS(=O)(=O)c1ccc(Cl)cc1`, the Potency result in test [1], in test [2], in test [3], in test [4], in test [8] and in test [7] was “inactive” in each case.

For the molecule `CC(=O)OCC(=O)Nc1cc(C#N)cc(NC(=O)COC(C)=O)c1Cl`, the Potency result in test [1], in test [2], in test [3], in test [4], in test [8] and in test [7] was “inactive” each time.

As to `Nc1ncnc2nc[nH]c12`, the Potency entry in test [1], in test [2], in test [3], in test [4], in test [8] and in test [7] was “inactive” throughout.

`O=C(OCC1(COC(=O)c2cccnc2)CCCC(COC(=O)c2cccnc2)(COC(=O)c2cccnc2)C1O)c1cccnc1`: the Potency result in test [1], in test [2], in test [3] and in test [4] was “inactive” throughout. Further, the Potency in test [7] was 2.45 µM (active).

`CCN(CC)CC(=O)OCC(=O)[C@@]1(O)CC[C@H]2[C@@H]3CCC4=CC(=O)CC[C@]4(C)[C@H]3[C@@H](O)C[C@@]21C`: the Potency result in test [1], in test [2], in test [3], in test [4] and in test [7] was “inactive” throughout.
